Experimental data reported in PubChem BioAssay (NCI).
The panel holds about 83,000 compounds, 20% with a hit somewhere; the sample as a whole holds those more often.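 Negative percent growth values reflect cell death: -40 means 40% of the cells present at the start died, and -100 means all died.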 Active and inactive are the calls of the source. The calls were made as follows: active = growth percent below 10; inactive = the rest.

Legend:
Assay in all cases: NCI-60 one-dose screen, 48 h (100 = growth as untreated, 0 = no growth, -100 = all killed)
Conditions in all cases: 10 µM unless noted
[1] = system: HCT-15 colon
[2] = system: HT29 colon
[3] = system: SNB-75 CNS
[4] = system: SNB-19 CNS
[5] = system: U251 CNS
[6] = system: PC-3 prostate
[7] = system: SK-MEL-5 melanoma
[8] = system: UACC-62 melanoma
[9] = system: LOX IMVI melanoma
[10] = system: SK-MEL-28 melanoma

Measured: growth

N#Cc1cnn2c(-c3ccc(Cl)cc3)nc(NCCc3ccccc3)nc12
inactive: [1] 103% | [2] 80.7% | [3] 78.8% | [4] 100% | [5] 97% | [6] 73.7% | [7] 99.8% | [8] 65.7% | [9] 84.9% | [10] 101%

NS(=O)(=O)Oc1ccc(-c2sc3cc(O)ccc3c2C(=O)c2ccc(OCCN3CCCCC3)cc2)cc1
active: [2] 0.722% | [8] -47.2%
inactive: [1] 36.2% | [3] 39.6% | [4] 78.2% | [5] 21.9% | [6] 69.9% | [7] 46.2% | [9] 34.4% | [10] 23.6%

CN1CCC(=C2c3ccccc3C=Cc3ccccc32)CC1
inactive: [1] 73.7% | [2] 61.9% | [3] 47.8% | [4] 91.7% | [5] 59.8% | [6] 64.9% | [7] 68.6% | [8] 82.5% | [9] 72.1% | [10] 85.9%

COc1ccc(C2CC(c3ccccc3)=NN2c2nc(C)c(C(C)=O)s2)cc1 (stereo not given)
inactive: [1] 98.7% | [2] 102% | [3] 90.2% | [4] 99.3% | [5] 100% | [6] 97% | [7] 103% | [8] 91.5% | [9] 94.6% | [10] 112%

N#C/C(=C\c1ccc2c(c1)OCO2)n1nnc2ccccc21
active: [1] 9% | [3] -49.7% | [9] -11%
inactive: [2] 11.5% | [4] 19.8% | [5] 13% | [6] 12.5% | [7] 20.4% | [8] 20% | [10] 25.8%

CC(C)n1nc(C#Cc2cccc(O)c2)c2c(N)ncnc21
active: [1] -11.2% | [2] -17.7% | [3] -84.7% | [4] -21.4% | [5] -37.1% | [6] -11.8% | [7] -91.8% | [8] -88.9% | [9] -92.4% | [10] -47.5%

CC(C)OC(=O)OCOP(=O)(OCOC(=O)OC(C)C)C1CCCN(O)C1=O (stereo not given)
active: [2] 5.87%
inactive: [1] 33.4% | [3] 57.6% | [4] 21.5% | [5] 15.2% | [6] 60.5% | [7] 30.9% | [8] 23.6% | [9] 39% | [10] 15.2%

Cc1cc(=O)[nH]c(N/N=C/c2cc(Br)ccc2O)n1
active: [8] 4.29% | [9] 9.27%
inactive: [1] 30.5% | [2] 58.9% | [3] 62.9% | [4] 40.6% | [5] 26.8% | [6] 56.8% | [7] 26.3% | [10] 42.8%

C=CC(=O)Nc1cccc(C)c1Nc1cc(-c2cccnc2Cc2c(C)c(OC)cc(OC)c2C)ncn1
active: [2] 5.04% | [5] -16.1% | [6] 8.05%
inactive: [1] 42.3% | [3] 23.9% | [4] 23.3% | [7] 57.9% | [8] 38% | [9] 13.9% | [10] 44.3%

Fc1ccc(Nc2ccc3cc(OCCCN4CCOCC4)ccc3n2)cc1F
active: [2] -6.89% | [8] -19.8% | [9] -46.9%
inactive: [1] 28.7% | [3] 48.6% | [4] 64.9% | [5] 41.7% | [6] 45.2% | [7] 60% | [10] 43.4%

Cc1nc(Nc2ccc(NC(=S)Nc3ccccc3)cc2)nc2nc(Nc3ccc(S(=O)(=O)O)cc3)[nH]c(=O)c12
inactive: [1] 127% | [2] 145% | [3] 128% | [4] 96.2% | [5] 110% | [6] 99.5% | [7] 117% | [8] 105% | [9] 109% | [10] 125%

CC(c1ccc(-n2cccn2)cc1)c1cnc(N2CCc3ccc(C(N)=O)cc3C2)s1 (stereo not given)
inactive: [1] 69.3% | [2] 81.3% | [3] 76.1% | [4] 85.4% | [5] 78.3% | [6] 59.1% | [7] 18.8% | [8] 57.3% | [9] 66.4% | [10] 81.8%

COc1cc(C2C=C(c3cccc(NC(C)=O)c3)Nc3ncnn32)cc(OC)c1OC (stereo not given)
inactive: [1] 41.4% | [2] 10.9% | [3] 21.9% | [4] 52% | [5] 25.4% | [6] 33.3% | [7] 21.6% | [8] 22.9% | [9] 42.1% | [10] 51.5%

COc1ccc(C2CC(c3ccc4ccccc4c3)=NN2c2nc(O)c(C3=c4cc(Cl)ccc4=NC3=O)s2)cc1 (stereo not given)
active: [1] -33.4% | [2] -46.5% | [3] -51.5% | [4] 3.08% | [5] -94.6% | [6] -44.4% | [7] -95.2% | [8] -46.5% | [9] -75.7% | [10] -18.8%

CCCCCCNC(=O)c1cc(NCc2cc(O)ccc2O)ccc1O
inactive: [1] 34.6% | [2] 91% | [3] 45.7% | [4] 99.7% | [5] 67.3% | [6] 42.6% | [7] 90% | [8] 56.3% | [9] 67.7% | [10] 101%

C=C1C(=O)O[C@H]2[C@H]1CC/C(C(=O)NCCCCCCCCNC(=O)/C1=C/CC[C@@]3(C)O[C@H]3[C@H]3OC(=O)C(=C)[C@@H]3CC1)=C\CC[C@@]1(C)O[C@@H]21
inactive: [1] 107% | [2] 82.5% | [3] 85.9% | [4] 99.3% | [5] 95.6% | [6] 74.5% | [7] 98.3% | [8] 56.3% | [9] 84% | [10] 42.3%

COc1cc2oc(-c3cccc(C(=O)Nc4ccc(C#N)cc4)c3)cc(=O)c2c(O)c1OC
inactive: [1] 75% | [2] 53.9% | [3] 83.9% | [4] 44% | [5] 61.3% | [7] 70.3% | [8] 41.5% | [9] 55.7% | [10] 32.8%
active: [6] 7.86%

CCCN1CCN(c2ccc3nc(-c4ccc5nc(-c6ccc(OCC)c(OCC)c6)[nH]c5c4)[nH]c3c2)CC1
active: [1] 5.97% | [2] -31.3% | [3] -77.9% | [4] -39.7% | [5] -71.9% | [6] -40.6% | [7] -93.9% | [8] -85% | [9] -84.3% | [10] -86.6%

C=C(C)[C@@H]1CC[C@]2(C(=O)NCC(=O)O)CC[C@]3(C)[C@H](CC[C@@H]4[C@@]5(C)Cc6c([nH]c7ccccc67)C(C)(C)[C@@H]5CC[C@]43C)[C@@H]12
inactive: [1] 77.5% | [2] 88.2% | [3] 64.2% | [4] 71.2% | [5] 61.8% | [6] 72.6% | [7] 103% | [8] 79.7% | [9] 99.1% | [10] 92.7%

COc1ccc(-c2c(N)n[nH]c2-c2ccccc2O)cc1OC
inactive: [1] 115% | [2] 112% | [3] 92.2% | [4] 89.1% | [5] 99.6% | [6] 82.7% | [7] 87.8% | [8] 99% | [9] 96.6% | [10] 103%

CN1CCN(C(=O)[C@]23CCC(C)(C)C[C@@H]2C2=CC[C@@H]4[C@@]5(C)Cc6c([nH]c7ccccc67)C(C)(C)[C@@H]5CC[C@@]4(C)[C@]2(C)CC3)CC1
inactive: [1] 81.5% | [2] 71.3% | [3] 56.6% | [4] 91.8% | [5] 78.3% | [6] 64.8% | [7] 94% | [8] 95.9% | [9] 77.4% | [10] 89.6%

CC(C)CCC[C@@H](C)[C@H]1CCC2C3=CCn4c(=O)ccc(=O)n4C3CC[C@@]21C (stereo not given in full)
active: [1] -44.6% | [2] -63.7% | [3] -100% | [4] -96.8% | [5] -96.9% | [6] -85.5% | [7] -100% | [8] -97.5% | [9] -89.5% | [10] -93%

CSc1nc2sc3cc(Cl)ccc3n2c(=N)c1C#N
inactive: [1] 94.7% | [2] 33% | [3] 26% | [4] 81.8% | [5] 89.4% | [6] 66.4% | [7] 45.2% | [8] 59.4% | [9] 86.8% | [10] 41.9%

CCCNCC(=O)Nc1ccc(C(=O)OC(C)(C)CC)cc1
inactive: [1] 106% | [2] 79.4% | [3] 104% | [4] 99.7% | [5] 100% | [6] 75.8% | [7] 98.2% | [8] 96.3% | [9] 100% | [10] 112%

CC1(C)C(=O)/C(=C\c2cccnc2)C[C@]2(C)[C@H]3CC=C4[C@@H]5C[C@@](C)(C(=O)O)CC[C@]5(C)CC[C@@]4(C)[C@]3(C)CC[C@@H]12
inactive: [1] 87.5% | [2] 91.5% | [3] 82% | [4] 96.8% | [5] 89% | [6] 75.3% | [7] 109% | [8] 97.7% | [9] 99.5% | [10] 109%

O=C(CCCCCCCn1cc(-c2cccnc2)nn1)Nc1ccccc1-c1ccccc1
inactive: [1] 24.1% | [2] 39% | [3] 92.3% | [4] 48.2% | [5] 31.1% | [6] 49.3% | [7] 30.5% | [8] 60.6% | [9] 57.3% | [10] 71%
